We go through one molecule from the supplement of paper PMC11732987, “Enantioselective OTUD7B fragment discovery through chemoproteomics screening and high-throughput optimisation” (Communications Chemistry, 2025).

Unmarked numbers belong to inactive results.

Common to all, as to assay: log2 ratio of Biotin-Ahx-Ub-VS probe labelling (fragment/DMSO); higher = less target engagement (more negative = stronger competition), active = hit call of the paper (q ≤ 0.05, log2 ratio ≤ -1)
Common to all, as to conditions: compound concentration: 200 uM; treatment time: 3 h

In one test the target is T1, OTUD6B (UniProt Q8N6M0).
T1 sequence (whole entry): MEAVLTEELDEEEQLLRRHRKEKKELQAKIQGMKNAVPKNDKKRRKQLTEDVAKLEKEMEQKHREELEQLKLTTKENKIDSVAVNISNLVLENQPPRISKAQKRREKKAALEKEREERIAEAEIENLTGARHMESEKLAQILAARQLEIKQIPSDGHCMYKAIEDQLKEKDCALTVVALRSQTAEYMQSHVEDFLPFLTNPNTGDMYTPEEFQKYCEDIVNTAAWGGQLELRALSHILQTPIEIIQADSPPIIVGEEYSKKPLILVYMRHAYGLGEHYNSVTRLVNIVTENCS
In a few lines: (§1)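 Labelled DUBs were enriched with NeutrAvidin, digested with LysC and trypsin, and run by diaPASEF LC-MS/MS. The labelling used Biotin-Ahx-Ub-VS at 0.5 µM final for 1 h on HEK293T lysate (495 µg per sample) previously treated in triplicate with fragment at 200 µM or vehicle for 3 h. Values are average log2 fragment/vehicle ratios by unpaired t-test on global-median-normalised Spectronaut quantities of proteins with ≥2 unique peptides.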

A further test deals with T2, OTUD7B (UniProt Q6GQQ9).
T2 sequence (whole entry): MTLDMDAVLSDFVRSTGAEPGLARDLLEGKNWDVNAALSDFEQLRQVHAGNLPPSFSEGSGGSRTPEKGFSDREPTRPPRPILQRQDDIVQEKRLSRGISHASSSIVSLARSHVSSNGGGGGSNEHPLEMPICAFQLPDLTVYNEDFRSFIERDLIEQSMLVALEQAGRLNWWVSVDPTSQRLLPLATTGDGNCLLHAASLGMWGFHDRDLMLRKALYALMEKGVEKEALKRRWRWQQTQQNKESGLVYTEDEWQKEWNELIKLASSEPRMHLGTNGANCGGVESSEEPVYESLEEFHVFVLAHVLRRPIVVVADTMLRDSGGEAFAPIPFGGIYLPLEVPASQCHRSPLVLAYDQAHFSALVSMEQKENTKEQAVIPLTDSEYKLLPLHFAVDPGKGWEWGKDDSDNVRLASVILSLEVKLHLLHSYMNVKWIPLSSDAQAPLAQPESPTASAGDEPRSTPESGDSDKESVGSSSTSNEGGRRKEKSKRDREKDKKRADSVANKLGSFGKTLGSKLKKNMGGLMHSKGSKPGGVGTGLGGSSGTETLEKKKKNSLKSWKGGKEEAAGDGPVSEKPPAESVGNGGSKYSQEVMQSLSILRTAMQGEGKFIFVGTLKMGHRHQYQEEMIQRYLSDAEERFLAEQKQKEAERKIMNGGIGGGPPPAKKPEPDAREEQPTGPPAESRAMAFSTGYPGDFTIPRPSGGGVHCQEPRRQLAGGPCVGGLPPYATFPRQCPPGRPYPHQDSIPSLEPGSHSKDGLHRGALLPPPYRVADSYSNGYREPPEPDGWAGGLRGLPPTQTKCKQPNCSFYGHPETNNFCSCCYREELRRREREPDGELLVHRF
In a few lines: as §1

A further test deals with PRPF8 (UniProt Q6P2Q9). In a few lines: as §1
Another test has as its target T3, PSMD7 (UniProt P51665).
T3 sequence (whole entry): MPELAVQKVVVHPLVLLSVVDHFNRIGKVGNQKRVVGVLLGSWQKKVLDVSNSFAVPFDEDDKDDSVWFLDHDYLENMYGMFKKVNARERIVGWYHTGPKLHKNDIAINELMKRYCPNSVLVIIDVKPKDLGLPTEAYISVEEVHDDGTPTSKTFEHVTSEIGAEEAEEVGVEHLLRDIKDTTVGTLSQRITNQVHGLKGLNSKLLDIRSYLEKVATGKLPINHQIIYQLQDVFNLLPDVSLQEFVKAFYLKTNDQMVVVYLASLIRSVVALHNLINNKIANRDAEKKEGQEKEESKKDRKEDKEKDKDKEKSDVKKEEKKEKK
In short, it runs like this: as §1

For another test, the target named is UCHL1 (UniProt P09936). In short, it runs like this: as §1
Chain of UCHL1 (P09936 whole entry, looked up): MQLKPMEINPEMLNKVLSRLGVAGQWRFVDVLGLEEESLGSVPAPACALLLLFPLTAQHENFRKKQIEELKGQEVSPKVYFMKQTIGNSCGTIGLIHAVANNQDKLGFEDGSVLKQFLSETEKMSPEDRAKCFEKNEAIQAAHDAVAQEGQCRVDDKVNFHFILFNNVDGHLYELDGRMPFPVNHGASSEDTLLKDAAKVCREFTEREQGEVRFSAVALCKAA
A further test has as its target T4, UCHL3 (UniProt P15374).
T4 sequence (whole entry): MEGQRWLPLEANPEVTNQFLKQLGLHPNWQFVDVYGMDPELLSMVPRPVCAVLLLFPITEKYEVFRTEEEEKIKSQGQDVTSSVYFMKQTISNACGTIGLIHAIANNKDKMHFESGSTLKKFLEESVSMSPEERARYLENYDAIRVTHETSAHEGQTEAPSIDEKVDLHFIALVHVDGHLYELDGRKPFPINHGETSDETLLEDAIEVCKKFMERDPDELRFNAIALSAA
In a few lines:
as §1

The target in another test is T5, UCHL5 (UniProt Q9Y5K5).
T5 sequence (whole entry): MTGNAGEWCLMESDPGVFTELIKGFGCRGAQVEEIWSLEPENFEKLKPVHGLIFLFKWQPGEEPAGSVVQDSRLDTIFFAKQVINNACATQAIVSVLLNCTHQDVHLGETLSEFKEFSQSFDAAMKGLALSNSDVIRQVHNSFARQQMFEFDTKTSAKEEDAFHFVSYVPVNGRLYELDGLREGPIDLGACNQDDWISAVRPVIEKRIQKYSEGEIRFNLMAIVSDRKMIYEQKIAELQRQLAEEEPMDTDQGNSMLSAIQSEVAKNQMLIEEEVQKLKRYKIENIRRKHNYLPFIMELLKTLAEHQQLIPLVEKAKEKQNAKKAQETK
In short, it runs like this:
as §1

The next test concerns the target USP10 (UniProt Q14694). In short, it runs like this:
as §1

The next test concerns the target T6, USP15 (UniProt Q9Y4E8).
T6 sequence (whole entry): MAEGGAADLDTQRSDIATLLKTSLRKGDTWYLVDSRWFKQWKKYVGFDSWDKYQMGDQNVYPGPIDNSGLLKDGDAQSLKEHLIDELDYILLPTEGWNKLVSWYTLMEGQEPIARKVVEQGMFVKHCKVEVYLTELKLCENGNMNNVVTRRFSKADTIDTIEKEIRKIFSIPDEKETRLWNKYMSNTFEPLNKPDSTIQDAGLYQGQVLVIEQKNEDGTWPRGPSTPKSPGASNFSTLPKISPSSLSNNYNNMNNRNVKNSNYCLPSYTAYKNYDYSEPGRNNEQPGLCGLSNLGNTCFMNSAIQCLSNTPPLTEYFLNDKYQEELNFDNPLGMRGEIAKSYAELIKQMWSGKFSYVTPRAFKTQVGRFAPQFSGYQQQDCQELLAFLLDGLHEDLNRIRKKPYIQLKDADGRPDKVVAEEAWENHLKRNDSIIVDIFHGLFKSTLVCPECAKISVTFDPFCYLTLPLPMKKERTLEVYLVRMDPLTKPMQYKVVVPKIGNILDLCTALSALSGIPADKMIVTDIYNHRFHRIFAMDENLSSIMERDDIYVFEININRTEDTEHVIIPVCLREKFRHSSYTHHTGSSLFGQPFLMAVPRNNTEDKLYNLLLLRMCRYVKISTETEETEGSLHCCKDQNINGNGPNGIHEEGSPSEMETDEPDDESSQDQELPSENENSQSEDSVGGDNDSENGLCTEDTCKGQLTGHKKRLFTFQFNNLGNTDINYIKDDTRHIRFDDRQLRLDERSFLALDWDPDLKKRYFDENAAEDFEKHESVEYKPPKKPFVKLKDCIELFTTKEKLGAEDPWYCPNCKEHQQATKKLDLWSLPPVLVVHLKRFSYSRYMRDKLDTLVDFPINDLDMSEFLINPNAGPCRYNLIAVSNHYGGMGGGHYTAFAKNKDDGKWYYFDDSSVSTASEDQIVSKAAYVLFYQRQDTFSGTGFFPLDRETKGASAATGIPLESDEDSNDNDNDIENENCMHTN
In a few lines: as §1

Chain of USP10 (Q14694 whole entry): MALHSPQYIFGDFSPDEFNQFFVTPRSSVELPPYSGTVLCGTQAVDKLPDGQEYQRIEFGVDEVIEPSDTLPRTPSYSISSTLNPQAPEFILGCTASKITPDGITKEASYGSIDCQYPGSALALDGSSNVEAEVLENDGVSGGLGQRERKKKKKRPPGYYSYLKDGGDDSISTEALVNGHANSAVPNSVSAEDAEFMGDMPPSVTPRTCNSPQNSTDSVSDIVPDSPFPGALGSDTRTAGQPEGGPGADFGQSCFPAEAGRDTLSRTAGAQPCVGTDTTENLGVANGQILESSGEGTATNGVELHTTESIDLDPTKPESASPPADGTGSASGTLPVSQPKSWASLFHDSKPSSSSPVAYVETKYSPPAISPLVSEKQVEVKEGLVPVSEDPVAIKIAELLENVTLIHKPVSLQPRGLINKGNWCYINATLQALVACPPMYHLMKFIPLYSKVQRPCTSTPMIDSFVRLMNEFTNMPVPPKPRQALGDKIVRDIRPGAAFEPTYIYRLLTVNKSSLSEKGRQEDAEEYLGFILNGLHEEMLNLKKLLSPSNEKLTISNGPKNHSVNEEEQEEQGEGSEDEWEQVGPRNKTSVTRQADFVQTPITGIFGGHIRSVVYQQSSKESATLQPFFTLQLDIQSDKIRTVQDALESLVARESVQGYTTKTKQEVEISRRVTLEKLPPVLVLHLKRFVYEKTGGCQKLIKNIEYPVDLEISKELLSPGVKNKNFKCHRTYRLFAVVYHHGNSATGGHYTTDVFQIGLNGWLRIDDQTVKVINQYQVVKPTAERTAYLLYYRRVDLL

In the case of `C[C@H]1CN(C(=O)CCl)CCN1C(=O)c1cnn(C)c1.Cl`, the “log2 ratio of Biotin-Ahx-Ub-VS probe labelling” value with OTUD6B is -0.288; in the test with OTUD7B, -0.168; with PRPF8 it was 0.144; with PSMD7, -0.0809; with UCHL1, -2.38 (active); with UCHL3, 0.376. Also, the entries for the “log2 ratio of Biotin-Ahx-Ub-VS probe labelling” value with UCHL5, with USP10 and in the test with USP15 were -0.259, 0.0256 and -0.149, respectively.
